From PubChem BioAssay (Tox21)
Inconclusive results are not listed. Activity calls are given as the source filed them. Unless noted, the call rests on the fitted dose curve; in most records, active means well fitted curve in the direction sought with a large enough effect in the repeat runs; inconclusive means weak or mixed curves; inactive means no such curve, though single readings can be large; an effect the other way counts as inactive or inconclusive.

What was measured:
[1] = qHTS assay to identify small molecule agonists of the peroxisome proliferator-activated receptor delta (PPARd) signaling pathway - cell viability counter screen (AID 743211); further: nearly all actives have a fitted effect of over 55% in size
Procedure, shortened: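 Viability was measured as CellTiter-Glo luminescence (30 min, room temperature) in the same wells as the beta-lactamase readout. GeneBLAzer PPARd UAS-bla HEK293H cells received compound after 5 h plating and were incubated 17 h at 37 C.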

[2] = biological target: Peroxisome proliferator-activated receptor delta (Homo sapiens) (UniProt Q03181); assay: qHTS assay to identify small molecule agonists of the peroxisome proliferator-activated receptor delta (PPARd) signaling pathway (AID 743212; calls by dose curve)
Chain of Peroxisome proliferator-activated receptor delta (Homo sapiens) (Q03181 whole entry, looked up): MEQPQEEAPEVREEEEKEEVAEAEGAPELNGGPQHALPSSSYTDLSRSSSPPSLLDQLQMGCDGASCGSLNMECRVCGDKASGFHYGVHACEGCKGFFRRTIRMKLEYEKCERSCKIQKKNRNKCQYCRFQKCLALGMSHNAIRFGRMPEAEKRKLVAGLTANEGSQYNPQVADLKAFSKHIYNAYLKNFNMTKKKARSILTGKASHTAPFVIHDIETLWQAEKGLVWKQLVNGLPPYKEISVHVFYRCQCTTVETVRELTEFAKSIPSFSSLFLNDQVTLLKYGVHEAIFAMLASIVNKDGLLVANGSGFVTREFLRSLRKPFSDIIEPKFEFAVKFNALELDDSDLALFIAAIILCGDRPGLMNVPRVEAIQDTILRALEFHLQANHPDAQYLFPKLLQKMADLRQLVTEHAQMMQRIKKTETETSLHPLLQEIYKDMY
Procedure, shortened: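 Tox21 library screened in GeneBLAzer PPARd UAS-bla HEK293H cells. After compound treatment at 37 C, a FRET-based beta-lactamase substrate was applied for 2 h and fluorescence recorded.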

[3] = qHTS assay to identify small molecule antagonists of the peroxisome proliferator-activated receptor delta (PPARd) signaling pathway - cell viability counter screen (AID 743213); further: nearly all actives have a fitted effect of over 50% in size
Procedure, shortened: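 Luminescence from CellTiter-Glo, added after the bla read and incubated 30 min at room temperature, gives viability of HEK293H PPARd-bla cells exposed to compounds for 17 h at 37 C with 300 nM L165041.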

[4] = qHTS assay to identify small molecule agonists of the farnesoid-X-receptor (FXR) signaling pathway - cell viability counter screen (AID 743218); further: nearly all actives have a fitted effect of over 45% in size
Procedure, shortened: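 Readout: CellTiter-Glo luminescence, 30 min RT, multiplexed after the FXR-bla FRET reading. HEK 293T FXR-UAS-bla cells received compound 5 h post-plating and were incubated 16 h at 37 C.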

[5] = qHTS assay to identify small molecule antagonists of the farnesoid-X-receptor (FXR) signaling pathway - cell viability counter screen (AID 743221; active means well fitted cell-killing curve with a large enough effect in the repeat runs, not every such curve was filed as active; further: nearly all actives have a fitted effect of over 50% in size)
Procedure, shortened: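 Cytotoxicity counter screen run in the FXR-bla reporter wells: HEK 293T cells exposed to compound with 50 uM (final) chenodeoxycholic acid for 16 h, 37 C, then viability measured by CellTiter-Glo luminescence after 30 min, room temperature.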

[6] = biological target: Vitamin D3 receptor (Homo sapiens) (UniProt P11473); assay: qHTS assay to identify small molecule agonists of the vitamin D receptor (VDR) signaling pathway (AID 743222; calls by dose curve)
Chain of Vitamin D3 receptor (Homo sapiens) (P11473 whole entry, looked up): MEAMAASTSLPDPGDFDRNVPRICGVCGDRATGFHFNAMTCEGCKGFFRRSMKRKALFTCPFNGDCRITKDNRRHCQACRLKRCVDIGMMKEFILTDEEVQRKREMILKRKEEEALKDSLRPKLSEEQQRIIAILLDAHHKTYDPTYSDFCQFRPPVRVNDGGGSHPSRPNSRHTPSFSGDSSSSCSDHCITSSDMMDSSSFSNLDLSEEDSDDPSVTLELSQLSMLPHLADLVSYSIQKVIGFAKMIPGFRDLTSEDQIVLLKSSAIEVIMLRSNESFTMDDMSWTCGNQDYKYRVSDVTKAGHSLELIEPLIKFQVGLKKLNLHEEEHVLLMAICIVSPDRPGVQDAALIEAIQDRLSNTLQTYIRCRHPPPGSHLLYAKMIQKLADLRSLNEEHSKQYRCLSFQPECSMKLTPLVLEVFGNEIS
Procedure, shortened: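 Following 4 h attachment at 37C, VDR-bla cells (2,000 per well) received DMSO-dissolved compounds or controls. After 16 h incubation, LiveBLAzer B/G FRET substrate was added and fluorescence read 2 h later at room temperature.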

[7] = biological target: Vitamin D3 receptor (Homo sapiens) (UniProt P11473); assay: qHTS assay to identify small molecule antagonists of the vitamin D receptor (VDR) signaling pathway (AID 743223; active means well fitted inhibition curve with a large enough effect in the signal ratio in the repeat runs, not every such curve was filed as active; the % refers to the signal ratio)
Procedure, shortened: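 Antagonist mode: compound added to VDR-bla cells alongside agonist 1alpha,25-dihydroxyvitamin D3 (3 nM final), incubation 16 h at 37C. Read-out is LiveBLAzer FRET fluorescence, 2 h at room temperature.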

[8] = qHTS assay to identify small molecule antagonists of the vitamin D receptor (VDR) signaling pathway - cell viability counter screen (AID 743225); further: nearly all actives have a fitted effect of over 50% in size
Procedure, shortened: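 Cytotoxicity counter screen read by CellTiter-Glo luminescence (30 min, room temperature) in the same wells as the VDR-bla antagonist readout. HEK 293T VDR-UAS-bla cells had 16 h at 37C with compound and 3 nM (final) 1-alpha,25-dihydroxyvitamin D3, then 2 h with FRET substrate.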

[9] = qHTS assay to identify small molecule agonists of the NFkB signaling pathway (AID 1159509; active means well fitted curve in the direction sought with a large enough effect in the signal ratio in the repeat runs, not every such curve was filed as active; the % refers to the signal ratio; further: series mostly up to about 61 µM)
Procedure, shortened: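 Agonist activity was read as beta-lactamase-driven FRET change (460 and 530 nm emission, 405 nm excitation) following 1.5 hr substrate loading at room temperature. Beforehand, ME-180 NFkB-bla reporter cells were treated with compounds for 5 hr at 37 C.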

[10] = qHTS assay to identify small molecule agonists of the NFkB signaling pathway - cell viability counter screen (AID 1159515; calls by dose curve; further: series mostly up to about 61 µM; nearly all actives have a fitted effect of over 55% in size)
Procedure, shortened: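 Plate 2,000 NFkB-bla ME-180 cells/well; incubate overnight. Add compounds, 5 hr at 37 C. Add FRET substrate, 1.5 hr RT. Add CellTiter-Glo, 30 min RT; read luminescence.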

[11] = qHTS assay to identify small molecule agonists of the endoplasmic reticulum stress response signaling pathway (AID 1159516; active means well fitted activation curve with a large enough effect in the signal ratio in the repeat runs, not every such curve was filed as active; the % refers to the signal ratio)
Procedure, shortened: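 Beta-lactamase expression from the ER stress response element in HeLa reporter cells is quantified with the LiveBLAzer B/G FRET substrate, read at 405 nm excitation after 2 hr at room temperature, following 5 hr compound treatment at 37 C.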

[12] = qHTS assay to identify small molecule agonists of the endoplasmic reticulum stress response signaling pathway - cell viability counter screen (AID 1159517; calls by dose curve; further: series mostly up to about 61 µM; nearly all actives have a fitted effect of over 50% in size)
Procedure, shortened: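 In parallel with the ESRE reporter read, cytotoxicity was scored by CellTiter-Glo luminescence (30 min, room temperature) on HeLa ESRE-bla cells dosed for 5 hr.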

[13] = qHTS assay to identify small molecule antagonists of the retinoid-related orphan receptor gamma (ROR-gamma) signaling pathway - cell viability counter screen (AID 1159520); further: nearly all actives have a fitted effect of over 50% in size
Procedure, shortened: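 Tet-on ROR gamma CHO cells were given compounds for 2 hr, then doxycycline hyclate at 1 uM final, and incubated 16 hr at 37 C. Viability was measured as ATP content by CellTiter-Glo luminescence.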

[14] = biological target: Nuclear receptor ROR-gamma (Homo sapiens) (UniProt P51449); assay: qHTS assay to identify small molecule antagonists of the retinoid-related orphan receptor gamma (ROR-gamma) signaling pathway (AID 1159521)
Procedure, shortened: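 Antagonist read-out: drop in luminescence (ONE-Glo) from an RORE-LUC reporter in CHO cells with doxycycline-inducible ROR-gamma; 2 hr compound pretreatment, 1 uM doxycycline, 16 hr incubation at 37 C.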

[15] = qHTS assay to identify small molecule agonists of the AP-1 signaling pathway - cell viability counter screen (AID 1159525; calls by dose curve; further: nearly all actives have a fitted effect of over 55% in size)
Procedure, shortened: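 Same-well cytotoxicity counter screen of the Tox21 10K library in ME-180 cells. The readout is ATP-dependent luminescence after 5 h compound treatment. Data are normalised to DMSO and tetra n-octyl ammonium bromide controls.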

[16] = qHTS assay to identify small molecule agonists of the AP-1 signaling pathway (AID 1159526; calls by dose curve)
[17] = biological target: Bile acid receptor (Homo sapiens) (UniProt Q96RI1); assay: qHTS assay to identify small molecule antagonists of the farnesoid-X-receptor (FXR) signaling pathway (AID 743217; active means well fitted inhibition curve with a large enough effect in the signal ratio in the repeat runs, not every such curve was filed as active; the % refers to the signal ratio)
Chain of Bile acid receptor (Homo sapiens) (Q96RI1 whole entry, looked up): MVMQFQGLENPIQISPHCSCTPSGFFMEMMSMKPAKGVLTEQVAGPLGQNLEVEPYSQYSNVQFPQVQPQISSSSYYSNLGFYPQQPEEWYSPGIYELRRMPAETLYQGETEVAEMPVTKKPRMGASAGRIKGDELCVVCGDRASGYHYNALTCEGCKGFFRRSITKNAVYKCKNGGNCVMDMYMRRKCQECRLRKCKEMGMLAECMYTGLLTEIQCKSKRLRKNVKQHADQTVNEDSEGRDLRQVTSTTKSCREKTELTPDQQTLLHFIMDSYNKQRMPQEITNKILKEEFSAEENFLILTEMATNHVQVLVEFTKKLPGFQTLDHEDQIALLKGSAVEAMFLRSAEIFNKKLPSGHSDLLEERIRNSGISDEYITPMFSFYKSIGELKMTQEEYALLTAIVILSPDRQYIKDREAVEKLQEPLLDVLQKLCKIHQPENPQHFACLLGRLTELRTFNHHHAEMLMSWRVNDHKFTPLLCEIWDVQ
Procedure, shortened: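 FRET fluorescence after 2 h room-temperature LiveBLAzer loading gives the readout. Prior step: FXR-bla HEK 293T cells, seeded and incubated 5 h, received test compounds plus 50 uM final CDCA for 16 h at 37 °C.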

[18] = qHTS assay to identify small molecule agonists of the vitamin D receptor (VDR) signaling pathway - cell viability counter screen (AID 743224)
Procedure, shortened: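 In parallel with the bla FRET readout, cytotoxicity toward VDR-bla cells after 16 h compound exposure was assessed by CellTiter-Glo, with luminescence recorded after a 30 min room-temperature incubation.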

[19] = biological target: Peroxisome proliferator-activated receptor delta (Homo sapiens) (UniProt Q03181); assay: qHTS assay to identify small molecule antagonists of the peroxisome proliferator-activated receptor delta (PPARd) signaling pathway (AID 743215; active means well fitted inhibition curve with a large enough effect in the signal ratio in the repeat runs, not every such curve was filed as active; the % refers to the signal ratio;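 further: cells stimulated with agonist L165041 at 300 nM final during compound exposure; series mostly up to about 62 µM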)
Procedure, shortened: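 Fluorescence from cleaved LiveBLAzer B/G FRET substrate (2 h, room temperature) reports PPARd-driven beta-lactamase in HEK293H UAS-bla cells. Cells had been treated 17 h at 37 C with compound plus 300 nM final L165041.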

[20] = biological target: Bile acid receptor (Homo sapiens) (UniProt Q96RI1); assay: qHTS assay to identify small molecule agonists of the farnesoid-X-receptor (FXR) signaling pathway (AID 743220; active means well fitted activation curve with a large enough effect in the signal ratio in the repeat runs, not every such curve was filed as active; the % refers to the signal ratio)
Procedure, shortened: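 FXR-UAS-bla HEK 293T cells carrying a UAS-driven beta-lactamase reporter were plated for 5 h at 37C/5% CO2, then exposed to DMSO-dissolved Tox21 10K compounds for 16 h at 37C. A LiveBLAzer B/G FRET substrate was loaded for 2 h at room temperature before fluorescence reading.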

Measured: Potency

CC(C)CCCC(C)CCCC(C)CCCCC(C)CCCC(C)CCCC(C)C (configuration not stated)
not listed: [17] | [18] | [19] | [20]
inactive: all other assays above

CCC(C(=O)NC(N)=O)c1ccccc1 (configuration not stated)
not listed: [4] | [6] | [7] | [8] | [19] | [20]
inactive: all other assays above

CC(C)c1cccc(O)c1
not listed: [5] | [17] | [20]
inactive: all other assays above

O=C(O)/C=C/c1ccc(/C=C/C(=O)O)cc1
not listed: [4] | [6] | [7] | [17] | [20]
inactive: all other assays above

Nc1nc2c(ncn2CCC(CO)CO)c(=O)[nH]1
not listed: [4] | [7] | [19]
inactive: all other assays above

Oc1cc(O)c2c(c1)O[C@H](c1ccc(O)c(O)c1)[C@H](O)C2
not listed: [5] | [17] | [20]
inactive: all other assays above

NC(N)=NS(=O)(=O)c1ccc(N)cc1
not listed: [4] | [6] | [7] | [19]
inactive: all other assays above

CCn1c(=O)c2c(nc(/C=C/c3ccc(OC)c(OC)c3)n2C)n(CC)c1=O
not listed: [19] | [20]
inactive: all other assays above

Cn1cnc2c(=O)[nH]c(N)nc21
not listed: [4] | [17] | [20]
inactive: all other assays above

CC(C=O)Cc1ccc(C(C)C)cc1 (configuration not stated)
not listed: [4] | [17] | [19] | [20]
inactive: all other assays above

CCCCC=O
not listed: [2] | [17] | [19] | [20]
inactive: all other assays above

Cc1cc(C)c(NC(=O)CN(CC(=O)O)CC(=O)O)c(C)c1Br
not listed: [2] | [7] | [17] | [19] | [20]
inactive: all other assays above

Nc1ccn(C2CO[C@H](CO)O2)c(=O)n1 (some centres not stated)
not listed: [2] | [19]
inactive: all other assays above

C=C(C)C1CC=C(C)C(O)C1 (configuration not stated)
not listed: [6] | [7] | [17] | [19] | [20]
inactive: all other assays above

Nc1ncnc2c1ncn2Cc1c(F)cccc1Cl
not listed: [3] | [6] | [17] | [19] | [20]
inactive: all other assays above

CCCCCN(CCCCC)C(=O)C(CCC(=O)O)NC(=O)c1ccc(Cl)c(Cl)c1 (configuration not stated)
not listed: [2] | [4] | [6] | [7] | [17] | [20]
inactive: all other assays above

Nc1cc(C(Cl)=C(Cl)Cl)c(S(N)(=O)=O)cc1S(N)(=O)=O
not listed: [2] | [6] | [7] | [17] | [19] | [20]
inactive: all other assays above

Cc1c(C)n(CCN(C)C)c2ccc(C(=O)OCCN(C)C)cc12
not listed: [3] | [19] | [20]
inactive: all other assays above

[O-][N+](=Nc1ccccc1)c1ccccc1
not listed: [6] | [7] | [17] | [19] | [20]
inactive: all other assays above

CCCCC1CCCCC(=O)O1 (configuration not stated)
not listed: [2] | [17] | [20]
inactive: all other assays above

O=c1[nH]c2ccccc2c(=O)n1CCCl
not listed: [4] | [8] | [17] | [19] | [20]
inactive: all other assays above

C[C@H]1O[C@@H](n2cc(F)c(=O)[nH]c2=O)[C@H](O)[C@@H]1O
not listed: [2] | [6] | [7] | [17] | [19] | [20]
inactive: all other assays above

CC(C)[N+](C)(C)CC(O)COc1cccc2ccccc12 (configuration not stated)
not listed: [4] | [6] | [7] | [17] | [19] | [20]
inactive: all other assays above

CC(C)=CC(=O)O
not listed: [6] | [17] | [19] | [20]
inactive: all other assays above

N[C@@H](CS)C(=O)O
not listed: [7] | [17] | [19] | [20]
inactive: all other assays above

CC(CCO)CCCC(C)(C)O (configuration not stated)
not listed: [2] | [17] | [19]
inactive: all other assays above

C#CC(C)(O)CC(C)C (configuration not stated)
not listed: [3] | [4] | [17] | [20]
inactive: all other assays above
